From the supplement of paper PMC11417369
± gives the standard deviation of the averaged measurements. Over roughly 25,000 sequences, “ln(normalized median fluorescence intensity)” has its median near 8.6; the highest 2% begin near 10. Only a selection was taken, and the highest values are over-represented in it overall.

system: PfAP2-EXP AP2 domain (GST-tagged); assay: gcPBM binding intensity (ln(normalized median fluorescence intensity)); higher = stronger DNA binding
Outline: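 GST-fused DNA-binding domains of P. falciparum, expressed in E. coli, were applied at about 25 μg on average for 1 h to an Agilent 4 × 180k array of primer-extended double-stranded 36-bp intergenic genomic probes and negative controls. Binding intensity is the highest Masliner-normalised natural-log median intensity across replicate spots of either probe orientation, measured with Alexa488 anti-GST antibody and a 488 nm scan.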

Sequence	gcPBM binding intensity (ln)
TGTCATTTAATTTTTTGTACGAAAAAAACATATAAA [XGTACX_site4952]	8.6 ± 0.24
AAACTTTTTTTAAAAACACACATATATATTTATATA [CACACA_site4092]	8.36 ± 0.41
ACTAATTACTATAAAACACACATATATTTATTTATA [CACACA_site7263]	8.51 ± 0.34
AAATAAAAAGTAAAGCGTACAAATGATCAAATAATA [XGTACX_site7898]	9.04 ± 0.53
TTTGCCATATGACACACACACATGTAAACCCCCTTT [CACACA_site6873]	9.41 ± 0.45
TCGAACATTAACATAACACACATATATATATATATA [CACACA_site2900]	10.2 ± 0.32
GAAGACAATTATATGTGTACATATATATACATATAT [XGTACX_site4630]	8.44 ± 0.25
TATATATATTTATGTACACACACACCGATAAATAAA [CACACA_site4404]	8.91 ± 0.48
GGTATATATTTATAATGTACATATTCATATATATAA [XGTACX_site3291]	8.45 ± 0.39
ATGGAAATAAAAAAAAAAAAAAAAAAAAATATATAT [GTGCAC_negctrl_site67]	8.36 ± 0.33
TAAACATAAATATACACACAAACATATATGTATTTT [CACACA_site1214]	8.51 ± 0.32
ATATATATATATATATGTACATATATTTATTTATTG [XGTACX_site6267]	10.2 ± 0.3
TTCACTTTTTTTTTTTTTTTTTTTTTTTTTTTTATT [GTGCAC_negctrl_site350]	8.07 ± 0.56
TTTTTTTTTTTTTAAACATGCAAAATATATAATTTT [TGCATGCA_site633]	8.46 ± 0.36
TATTCATGCATATACACACACATATATTTATATTTT [CACACA_site7786]	8.77 ± 0.35
TAATTTTTTATATATTGTACAAATAATATATGATGT [XGTACX_site268]	8.46 ± 0.23
AATATATGTAAATGGACACACACATATATATATATA [CACACA_site9220]	10 ± 0.28
TTACACATACATATGTGGGAAAATATTGCTACATAT [CACACA_negctrl_site463]	8.57 ± 0.49
ACTTTACAATATATATGTACATATTAATAAACATAT [XGTACX_site3689]	8.74 ± 0.42
CTGTGTTTTGGTTGTACACACGCTACATTCTATATT [CACACA_site2698]	9.16 ± 0.28
GTCATATATAATTGTTGTACATTTTTATAATTATGT [XGTACX_site8091]	8.86 ± 0.36
TTTTAAATAATTCGTAATTATAATTATGGAAAAAAG [CACACA_negctrl_site152]	8.43 ± 0.48
AAAAATTTTATATTCACACACATATATATATATATA [CACACA_site624]	10.2 ± 0.42
ACAAAAGGGGAATACACACACATATATAAATAAATA [CACACA_site7111]	8.73 ± 0.45
TTTTCATTCAATTATATTTATATATATATATATATA [GTGCAC_negctrl_site538]	10.2 ± 0.44

Sequence	gcPBM binding intensity (ln)
CACAGACACGGACACACACACATATATAATATATAT [CACACA_site4495]	8.84 ± 0.33
AAATAAATAAATATACGTACATATATATAATATATA [XGTACX_site5124]	8.52 ± 0.15
AGTATACATATATATACACACATATATATATATATA [CACACA_site300]	10.2 ± 0.34
TATTTATATTTATATACACACATACATATTTATATT [CACACA_site6535]	8.41 ± 0.33
ATAATAATTTAATACATACACACGTATATCTTTTTT [CACACA_site2041]	8.45 ± 0.4
GATTATTTTATAAGTACACACATTTATATATAATAA [CACACA_site2573]	8.41 ± 0.33
TTTGTCATTTTATTATGTACTCAGCATATAGGGGGG [XGTACX_site505]	10.7 ± 0.13
TAATTTCTTATGTATTGTACATATAATATATGATAT [XGTACX_site4898]	8.52 ± 0.41
ATATATTTTATTCCTATATATATATATATATATATA [GTGCAC_negctrl_site556]	10.2 ± 0.49
AAAAAAAAAAAAAAGCGTACAAATAAAATATATTTA [XGTACX_site7195]	8.52 ± 0.49
TATTAATTATAAGATGCATGTGCAAAAATATGTTCC [TGCATGCA_site51]	9.01 ± 0.36
TATATATACATATACACACATACGTACATACATATA [CACACA_site3585]	8.75 ± 0.31
TATATAGAAAACAAGGCATGCAAATAACAAATTGTG [TGCATGCA_site473]	9.85 ± 0.36
GTTATATGTTATATATATATATATATATATATATAT [TGCATGCA_negctrl_site428]	10.2 ± 0.65
AATAAAATATAAACATTATATATATATATATATATA [GTGCAC_negctrl_site58]	10.3 ± 0.38
ATATATATATATATTGTACACACATTTATGCATATA [CACACA_site9055]	10 ± 0.2
ATTATTGTTTATTGATTTTTGTTAAAATAGGAAATT [GTGCAC_negctrl_site181]	8.37 ± 0.4
TACAATTGTAAAGGCGCACACATATATATATATATA [CACACA_site1392]	10.3 ± 0.59
AACATATAAATAAACTGTACATATATATATATATAT [XGTACX_site1056]	10.1 ± 0.39
TTTTTAAAACATATCACACATATATATATATATATA [CACACA_site5991]	10.3 ± 0.41
TATTTTTATTTTTAAACCATATATATATATATATAT [CACACA_negctrl_site1560]	10.3 ± 0.23
AATATTATATATATGGGTACTAATTCCTTTAATTTC [XGTACX_site102]	8.15 ± 0.3
TATAAATAGAGGAAGCGTACATATATATATATATAT [XGTACX_site4993]	10.1 ± 0.37
ATGGGACATATATATACACACATATATATATATATA [CACACA_site1202]	10 ± 0.21
ATATATTTATTATTAGGTACACATATATATATATAT [XGTACX_site5045]	10.2 ± 0.54

Sequence	gcPBM binding intensity (ln)
AATTGCATAATATATTCACACATTTTTAAGTGATAC [CACACA_site5679]	8.38 ± 0.35
TTGTAAGAAAAACACACACACACATATATATATATA [CACACA_site795]	10.1 ± 0.23
GAAATTATGTAAAAAAGTACTAACATACATATATAT [XGTACX_site1794]	8.61 ± 0.32
TATAATAAAATATTTTGTACGTATATTTTAATATTT [XGTACX_site2582]	8.32 ± 0.45
TAGATACATACACGCACACACATATATATATATATA [CACACA_site12]	10.2 ± 0.29
TATCAAAATTGTAATTGTACTTGTAAGTGGATATAT [XGTACX_site5949]	8.68 ± 0.3
TAAATAAATAAAAAAACACACATATAAATATAAATA [CACACA_site7815]	8.56 ± 0.4
GACACCTGCATGAAAGTGCAAAATAGAAAAGGAACA [GTGCAC_site9593]	9.22 ± 0.38
TTACATATGGTTAGTAGTACATATATAAATGTAAAT [XGTACX_site7206]	8.62 ± 0.47
ATAAAAAAATATAAATGTACATATATATATATATAT [XGTACX_site5620]	10.2 ± 0.2
ACATATAATATATATATATATATATATATATATAAT [GTGCAC_negctrl_site648]	8.66 ± 0.18
AAGACAAAACAAAGAAGTACATATATATATATATAT [XGTACX_site4067]	10.3 ± 0.4
TATACTCATAAATACACACACATATATATATATATA [CACACA_site5822]	10.2 ± 0.28
TATAATAATAATTATTGTACGATTAGGTTAATTCAT [XGTACX_site1984]	8.37 ± 0.23
ATATATATATATATATATATAATTTTTTTTGTTTTT [TGCATGCA_negctrl_site453]	10.3 ± 0.3
GCATCCCTTTTTATGTGTACATACAAAGGCAATTAC [XGTACX_site6977]	8.86 ± 0.33
TTATATAAAACATTAACACACAAAGAAAAAAAATTA [CACACA_site1793]	8.57 ± 0.47
CAAAATATTTAAAAAAGTACTTAAAATAAATTCAAA [XGTACX_site6866]	8.48 ± 0.38
TCACATACATTACTTACACACCATATTAAGATATAC [CACACA_site4415]	8.68 ± 0.43
GAATATTAAACAAACACACACACATATATTTATATA [CACACA_site7563]	8.63 ± 0.42
TTTAAAAATTTGATCAAACACACGTTGCATAAATTA [CACACA_site3945]	8.87 ± 0.47
TATACATACATACATACACACACACCGATATATACA [CACACA_site8184]	8.78 ± 0.42
CACAGACACCCATACACACACATACCCATATATATA [CACACA_site5023]	8.79 ± 0.32
TATATATATATATAAACACACATAAATATAAATATA [CACACA_site1121]	10 ± 0.37
ATAAAAAAAAAAAAAAAATATATATATATATATATA [XGTACX_negctrl_site424]	10.2 ± 0.32

Sequence	gcPBM binding intensity (ln)
AATTAGATTTACTGAAGTACTTAATTTATTTTATTA [XGTACX_site3407]	8.85 ± 0.34
ATTTATTTATTTATATGTACTTATATATGTATTTTC [XGTACX_site6269]	8.85 ± 0.25
AACACTTCTTATTTATGTACTTAATTCCCAACGGAA [XGTACX_site4818]	8.87 ± 0.46
TGCAATTGTAAAGGCGCACACATATATATATATATA [CACACA_site4894]	10.1 ± 0.34
ATATATATATATAACACACGCAAAAAAATTAAATAA [CACACA_site1400]	9.96 ± 0.11
TAATATCATTTATGTAGTACTATAACAAGAACTATA [XGTACX_site3618]	8.33 ± 0.35
AAAAAAAAAAAAAGTACACACATACATATAAATATA [CACACA_site8533]	8.48 ± 0.4
AGTGTATATAGAAACATACACACATATTAATTTTAC [CACACA_site3127]	8.3 ± 0.28
AAAAAAACACACACATATATATATATATATATATAT [GTGCAC_negctrl_site498]	10.2 ± 0.41
TTTTTTTTTTTGTTTTGTACATAAATTGCAACCAAT [XGTACX_site8949]	8.73 ± 0.57
GTGCATATGTAGATATGTACATATTTATTTATTATT [XGTACX_site7343]	8.38 ± 0.16
TTGATTAAAATTAGTACACACAAAATACATGCGGGG [CACACA_site5284]	9.2 ± 0.3
TTGGCATACAGACACACACACACACCCCCACATATA [CACACA_site590]	9.43 ± 0.61
ATGTTTATTTATTTATGTACTTATATATTTATATAT [XGTACX_site7924]	8.78 ± 0.34
ATATATCATGAACCTTGTACGTATATATATATATAT [XGTACX_site239]	10.2 ± 0.23
ATCTTTCCTATTTGTAGTACAAAAAAAAAAAAAAAA [XGTACX_site5485]	8.44 ± 0.18
TATAAATATAAATACACACACACACGCCAAAGCGTA [CACACA_site6181]	8.49 ± 0.36
AACATAAAAAAAATATGTACATATATAATATATATA [XGTACX_site3764]	8.85 ± 0.23
TACATACACGGACACACACACATATATATATATATA [CACACA_site5883]	10.2 ± 0.36
TATTAATTTTTATTATGTACATAAATAATTTATATT [XGTACX_site5456]	8.39 ± 0.28
TATATATATATATATACACACATACATATATATATT [CACACA_site8185]	10.1 ± 0.4
AGAATAAATAAATATTGTACATATAAAATATATATA [XGTACX_site896]	8.39 ± 0.35
